Assay results published in PubChem BioAssay AID624202 (National Center for Advancing Translational Sciences (NCATS), 2012).
The whole screen tested about 380,000 compounds, of which about 4,000 (1.1%) were called active. Roughly 3% stayed inconclusive and do not appear here. What follows is part of a selection rich in actives, with near analogues and random picks from the rest. Unmarked numbers belong to inactive results. Calls follow the shape of the dose curve; as a rule, active = well fitted activation curve with a large enough effect; inconclusive = small, poorly fitted or top-dose-only effect; inactive = no such curve, though single readings can be large or run the other way.

Assay: qHTS Assay to Identify Small Molecule Activators of BRCA1 Expression; also: nearly all actives have a fitted effect of over 80% in size
Settings: MCF7-BRCA1-FFLuc reporter, luminescence, 48 h; series mostly up to 46.1 µM; activation: at the top concentration
Outline: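 MCF7-BRCA1-FFLuc cells, 2000/well in phenol-red-free MEM, attached 2 h then treated 48 h at 37 C. Luciferase luminescence read 15 min after reagent; normalized to genistein maximum activation (10microM) and DMSO, concentration-response fitted.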
Potency is read from the fitted curve at half-maximal effect.

SMILES | activation | Potency
O=C(CSc1nnc(-c2c[nH]c3ccccc23)o1)c1ccccc1 | – | 12.6 µM (active)
CC(C)CC(=O)NC(=S)NNC(=O)c1cccc([N+](=O)[O-])c1 | -31.6% | –
N/C(=N\OC(=O)CCC1CCCCC1)c1ccccn1 | – | 7.94 µM (active)
O=C(Nc1cccc2cccnc12)c1cccc2c(Br)cccc12 | -31.4% | –
O=C(C1CC1)N1CCc2cc(Br)cc(S(=O)(=O)N3CCN(c4ccccc4F)CC3)c21 | -3.63% | –
COCCN(C(=O)c1ccco1)c1nnc(-c2ccc(OC)cc2)s1 | – | 7.08 µM (active)
NS(=O)(=O)c1ccc(NC(=S)NNC(=O)c2cccs2)cc1 | 0% | –
COc1ccc(C2CC(c3ccccc3)=NN2C(=O)c2ccc(Cl)c([N+](=O)[O-])c2)cc1 (stereo not drawn) | -88.3% | –
CC(Nc1ccc(-c2nc(-c3ccco3)no2)cc1[N+](=O)[O-])c1ccccc1 (stereo not drawn) | 0% | –
O=C(CC(c1ccccc1)c1ccccc1)NCC(O)c1ccc([N+](=O)[O-])cc1 (stereo not drawn) | -36.3% | –
COc1ccc(C)cc1NC(=O)CCc1c(C)nn(-c2ccc(N3CCOCC3)nn2)c1C | 19.3% | –
CCc1nnc(NC(=O)c2cccs2)s1 | – | 12.6 µM (active)
COc1ccc(OCc2n[nH]c(=S)n2N)cc1 | 2.71% | –
COc1ccccc1CNCc1ccc(C(=O)O)s1 | -0.687% | –
Cc1ccccc1OCCSc1nc2ccc(NC(=O)c3ccco3)cc2s1 | 0% | –
CC(=O)c1cccc(NC(=O)c2nc(-c3ccccc3)n(-c3cccc(C)c3)n2)c1 | -0.252% | –
CC1=Nc2cc(C(=O)N3CCC(C)CC3)ccc2Sc2ccc(Cl)cc21 | -35.4% | –
Cc1ccc(-c2ccc(C3=CC(=O)CC(C)(C)C3=O)cc2)cc1 | – | 2.24 µM (active)
COc1ccc(CCN2C(=O)CC(N3CCC(C(N)=O)CC3)C2=O)cc1OC (stereo not drawn) | 2.27% | –
O=C(Nc1ccc2c(c1)OCCO2)C1CCCN(c2ncccn2)C1 (stereo not drawn) | – | 10 µM (active)
COc1ccc(-c2nc(C)c(CCNC(=O)c3ccc(C(F)(F)F)cc3)s2)cc1OC | 8.95% | –
Cc1ccccc1Nc1nn2c(=O)c3ccc(C(=O)NCCc4ccc(Cl)cc4)cc3nc2s1 | 1.1% | –
O=[N+]([O-])c1ccc(NC(=S)N2CCN(c3ccccn3)CC2)cc1 | -40.3% | –
CCCOC1CCCN(C(=O)c2cc(COc3cncc(Cl)c3)on2)C1 (stereo not drawn) | – | 5.62 µM (active)
CCc1ccc(C(=O)CC2(O)C(=O)N(CCc3ccccc3)c3ccc(Br)cc32)cc1 (stereo not drawn) | -66.1% | –
CC(C)c1ccc2oc(-c3cc(NC(=O)c4cccs4)ccc3Cl)nc2c1 | -45.6% | –
CCc1ccc(NC(=O)N[C@H](C(=O)O)C(C)CC)cc1 (stereo partly drawn) | 0% | –

SMILES | activation | Potency
Cc1cccc(NC(=O)Cc2ccc(Br)cc2)n1 | – | 8.91 µM (active)
COc1ccc2[nH]c3c(c2c1)CCN(C(=O)CCC1CCCC1)C3c1ccc(F)cc1 (stereo not drawn) | -14.9% | –
O=C(Nc1ccc2nc3n(c(=O)c2c1)CCCC3)c1ccc(Cl)nc1 | -1.17% | –
Fc1cccc(Cc2c(-c3ccc(Cl)cc3)nc3ccc(Cl)cn23)c1 | 18% | –
COc1ccc(S(=O)(=O)Nc2cccc3cccnc23)c(N)c1 | -64.9% | –
Brc1cccc(-c2nnn3c2nc(NC2CCCCC2)c2ccccc23)c1 | -3.57% | –
O=C(COC(=O)c1ccccn1)NNC(=O)c1ccc([N+](=O)[O-])cc1 | 0.358% | –
COc1ccc(CCn2c3c(c(=O)[nH]c2=S)CN(C(C)C)CN3)cc1OC | -12.2% | –
COc1ccc(S(=O)(=O)N(C)C)cc1NC(=O)COC(=O)c1n[nH]c2ccccc12 | -5.05% | –
CCOC(=O)c1c(NC(=O)C2CC=CCC2C(=O)O)sc(C)c1CC (stereo not drawn) | 3.34% | –
Nc1c(C(=O)Nc2ccc3c(c2)OCCO3)nnn1Cc1ccccc1 | – | 4.47 µM (active)
CS(=O)(=O)c1ccc(C(=O)NNC(=O)c2cccs2)cc1 | 1.26% | –
O=c1cc(COc2cccc(C(F)(F)F)c2)nc2sc3c(n12)CCCC3 | 22.3% | –
O=C(NCC1CCCO1)c1cc2c(s1)CCCC2 (stereo not drawn) | – | 5.62 µM (active)
CCn1cc2nc(SCc3ccccc3Cl)n(CCc3ccccc3)c(=O)c2n1 | 0% | –
CCc1nc2c(cnn2-c2ccc(C)cc2)c(=O)n1-c1ccc(C)cc1 | -12.1% | –
CC(C)(C)c1ccc(CN2C(=O)c3ccccc3S2(=O)=O)cc1 | 69.5% | –
Cc1ccc(Cl)cc1N1CCN(C(=O)CN2C(=O)COc3ccc(S(=O)(=O)N4CCOCC4)cc32)CC1 | -21.5% | –
Cn1c(CCN2CCCCCC2)nc2cc(NC(=O)Nc3ccccc3)ccc21 | – | 7.94 µM (active)
O=C(CN1CCC(NC(=O)Nc2ccccc2)CC1)Nc1cccc([N+](=O)[O-])c1 | -1.04% | –
CN(CCC#N)c1ccc(C=O)cc1 | 1.33% | –
CCC(C)(C)NC(=O)C(c1ccccn1)N(C(=O)c1csnn1)c1ccccc1 (stereo not drawn) | -9.03% | –
CCCCN1CC(c2nc3ccccc3n2CCCCOc2ccc(C)cc2C)CC1=O (stereo not drawn) | -27.3% | –
CCOc1ccc(NC(=O)Nc2cc(C)on2)cc1 | – | 7.94 µM (active)
COc1cccc(C(O)c2nc(-c3ccc(C)c(C)c3)cs2)c1 (stereo not drawn) | 35.3% | –
Brc1cccc[n+]1Cc1cccc(C[n+]2ccccc2Br)c1 | 9% | –
